Source: PubChem BioAssay
NPC1 prom act = qHTS Assay for NPC1 Promoter Activators | Huh7 NPC1 promoter luciferase reporter, 24 h | Potency, µM (top dose mostly 9.22 µM), for inactives: top-dose activation, most hits filed as activators | 2.4% of 320,000 active; note: % of control where 0% means no effect; nearly all actives have a fitted effect of over 60% in size
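Quantitative HTS used a cell-based reporter: Huh7 cells stably bearing the NPC1 promoter upstream of luciferase were treated with compounds for 24 h, and promoter activation was read as luminescence.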
KinaseGlo FLuc = Counterscreen for Luciferase (Kinase-Glo TM) Inhibition | Kinase-Glo luciferase, ATP luminescence, 8 min | AID 1379, 2008 | Luciferin 4-monooxygenase (Photuris pensylvanica), Q27757 | Potency, µM (doses to about 38.3 µM), for the others: at the highest dose activity change, negative = inhibition, actives largely listed as inhibitors | 0.28% of 200,000 active; note: % is set by controls: 0 for no effect and ±100 for the full control effect; nearly all actives have a fitted effect of over 60% in size
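Inhibition of Kinase-Glo luciferase light generation was assessed at 10 uM ATP in pH 7.2 imidazole buffer, with luminescence measured after eight minutes at ambient temperature.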
Rab9 promoter act = qHTS Assay for Rab9 Promoter Activators | 2.8% of 320,000 active | Potency, µM (highest dose often 9.22 µM), without a hit: at the top dose activation, negative = inhibition, most hits filed as activators | Huh7 Rab9 promoter-luciferase reporter, luminescence, 24 h | AID 485297, 2010; note: % of control where 0% means no effect; nearly all actives have a fitted effect of over 60% in size
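Rab9 promoter-driven luciferase in stably transfected Huh7 cells; 1500 cells/well rested 2 h, exposed to compound in DMSO for 24 h at 37 °C, 5% CO2. Luminescence read 10 min after adding luciferase reagent at ambient temperature.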
ELG1 genotox = qHTS screen for small molecules that induce genotoxicity in human embryonic kidney (HEK293T) cells expressing luciferase-tagged ELG1; HEK293T ELG1-luciferase reporter, luminescence, 16 h; Potency, µM (top dose mostly 46 µM), without a hit: top-dose activity change, positive = activation, actives largely listed as activators; 1.3% of 330,000 active; AID 504466, 2011; note: % of control where 0% means no effect; nearly all actives have a fitted effect of over 60% in size
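ELG1-luciferase HEK293T cells, 2,000/well; compound pinned in; 16 hr, 37 °C, 5% CO2; ONE-Glo, 30 min RT; luminescence on CCD imager.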
FLuc counter = qHTS profiling assay for firefly luciferase inhibitor/activator using purifed enzyme and Km concentrations of substrates (counterscreen for miR-21 project). Potency, µM (series often up to 57.5 µM), inactives show at the top dose activity change, negative = inhibition, hits mostly inhibitors. AID 588342, 2011. purified FLuc, Km substrates, luminescence inhibition. 6.9% of 360,000 active. Luciferin 4-monooxygenase (Photinus pyralis), P08659;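 note: plate controls were vehicle for no effect and reference inhibitor for full effect; nearly all actives have a fitted effect of over 55% in size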
Target sequence (P08659 whole entry, looked up): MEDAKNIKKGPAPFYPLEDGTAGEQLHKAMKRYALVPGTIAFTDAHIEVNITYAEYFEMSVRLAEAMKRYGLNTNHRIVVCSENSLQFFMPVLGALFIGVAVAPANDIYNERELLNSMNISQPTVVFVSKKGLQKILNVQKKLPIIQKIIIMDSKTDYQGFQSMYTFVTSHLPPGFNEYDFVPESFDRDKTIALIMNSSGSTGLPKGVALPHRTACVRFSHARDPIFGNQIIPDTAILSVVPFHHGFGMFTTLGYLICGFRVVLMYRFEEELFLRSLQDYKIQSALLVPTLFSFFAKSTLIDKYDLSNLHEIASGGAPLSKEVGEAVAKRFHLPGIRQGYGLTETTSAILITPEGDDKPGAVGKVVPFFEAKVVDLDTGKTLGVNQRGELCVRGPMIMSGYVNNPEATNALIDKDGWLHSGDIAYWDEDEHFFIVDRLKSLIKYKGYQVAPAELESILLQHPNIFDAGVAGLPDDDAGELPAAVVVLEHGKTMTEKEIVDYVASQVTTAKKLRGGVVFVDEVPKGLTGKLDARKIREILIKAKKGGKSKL
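Purified P. pyralis luciferase, 10 nM final, with Km-level 10 uM D-luciferin and 10 uM ATP in 50 mM Tris acetate pH 7.5, 10 mM Mg acetate, 0.01% Tween-20, 0.05% BSA; 6-point qHTS titration about 60 µM downward; luminescence read.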
SMN2 splice enh = qHTS Assay for Enhancers of SMN2 Splice Variant Expression; 2.8% of 210,000 active; Potency, µM (highest dose often 46.1 µM), inactives show at the highest dose activity change, positive = activation, usual class: activators; HEK293 SMN2-luciferase splicing reporter, luminescence, 30-36 h; note: % of control where 0% means no effect; nearly all actives have a fitted effect of over 55% in size
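HEK293 cells carry an SMN2 minigene-luciferase reporter in which exon 7 inclusion puts luciferase in frame. Cells were seeded at 2000 cells/well, attached for 10-12 hours, then exposed to compounds for 30-36 hours at 37C before ONE-Glo luminescence.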
Numbers without * were called inactive; ? = inconclusive; . = no result shown; [ ] = another dose, or the depositor's remark. A selection: hits, their analogues and other compounds. The true share with any hit is near 7.5%. Calls come from the whole dose curve; as a rule, active = well fitted curve in the direction sought with a large enough effect; inconclusive = small, poorly fitted or top-dose-only effect, or another doubt; inactive = no such curve, though single readings can be large; an effect the other way counts as inactive or inconclusive. Potency is the fitted concentration of half-maximal effect.

SMILES	NPC1 prom act	KinaseGlo FLuc	Rab9 promoter act	ELG1 genotox	FLuc counter	SMN2 splice enh
COc1ccccc1N1CCN(C(=O)c2c(C)oc3ncn(CC(C)C)c(=O)c23)CC1	.	.	.	.	-1.3%	.
CN(c1cccc(Cl)c1)S(=O)(=O)c1cccc(C(=O)Nc2nc3ccccc3[nH]2)c1	0.6%	-0.5%	-4.2%	-15.1%	-16.8%	-95.5%
c1ccc(Nc2scc(-c3ccccc3)[n+]2Cc2ccco2)cc1	-4.0%	1.2%	?	?	16.9µM*	-7.2%
CCC1=C2CC[C@H]3C(=O)N(CC)C(=O)[C@H]3[C@H]2[C@@]2(Cc3ccccc3)C(=O)N(CCOC)C(=O)N2C1=O	.	-0.9%	.	.	.	-17.7%
COc1ccccc1/C=C/C=N/n1c(-c2ccc(F)cc2)n[nH]c1=S	2.8%	.	1.9%	0.2%	?	.
Cc1ccc(/C=C2/NC(=O)N(Cc3ccccc3F)C2=O)s1	-3.8%	.	-7.0%	5.9%	7.5%	.
N/C(=N\OC(=O)c1ccc(F)cc1)c1nonc1N	-2.3%	11.2µM*	-7.6%	4.5%	1.51µM*	11.2%
CN1C(=O)c2ccc(C(=O)Nc3ccc4c(c3)OCO4)cc2C1=O	14.7%	.	12.2%	?	2.39µM*	.
CC1=CC(=C2C(=O)c3ccccc3C2=O)C=C(C)O1	?	-9.4%	?	19.7%	?	9.1%
O=C(c1cc(-c2ccc(Cl)cc2)on1)N1CCOCC1	0.398µM*	-7.4%	1µM*	0.92µM*	2.69µM*	3.16µM*
COC(=O)c1ccccc1NC(=O)c1cc(-c2cccs2)on1	24.2%	-0.8%	2.24µM*	11.7%	-6.5%	7.3%
CNC(C)C#Cc1ccc2oc3cccc(OC)c3c(=O)c2c1 (configuration not stated)	23.7%	.	?	?	15.1µM*	.
COc1ccc2c(c1)CC(NC(=O)Nc1ccc(NC(C)=O)cc1)CO2 (configuration not stated)	.	.	.	.	-0.8%	.
CCSc1nnc(NC(=O)c2ccccc2)s1	3.55µM*	-5.2%	3.16µM*	?	13.5µM*	11.2µM*
COc1ccc(/C=C/C(=O)NC(=S)NNC(=O)c2ccco2)cc1	-7.9%	0.6%	-2.1%	0.6%	-14.9%	-1.1%
Nc1c(C(=O)Nc2ccccc2Br)sc2nc(-c3cccs3)ccc12	.	.	.	.	.	-5.7%
Cc1c(Cl)cccc1NC(=O)c1cc(-c2ccc3c(c2)OCO3)on1	.	.	.	.	-0.6%	-2.7%
O=[N+]([O-])c1ccccc1OCCCN1CCOCC1	-4.1%	-0.8%	-11.9%	1.4%	-7.9%	-4.5%
CCOC(=O)c1cnc2cc3c(cn2c1=O)CCCC3	?	-2.3%	3.16µM*	28.4%	23.9µM*	16.4%
Cc1cc(/C=C2\SC(=S)N(C)C2=O)c(C)n1-c1ccc(O)cc1	-14.7%	.	-25.9%	?	0.536µM*	.
CCC(=O)Nc1nnc(SCC(=O)Nc2cccc(Cl)c2)s1	-3.5%	.	-2.8%	-5.3%	-17.1%	.
Cn1cnnc1SCC(=O)c1cc2ccccc2o1	-1.0%	1.6%	-0.8%	0.6%	-3.4%	6.0%
COc1ccccc1OCc1cc(C(=O)N(C)CCC2CCCCO2)no1 (configuration not stated)	2.51µM*	.	1.58µM*	10.3µM*	12µM*	.
COc1cc(/C=N/N=C(/C(=O)c2ccccc2)c2ccccc2)cc(OC)c1O	2.3%	1.4%	-2.9%	-5.7%	0.8%	-15.7%
COc1cc(C(=O)N=c2sc3ccccc3n2C)cc(OC)c1OC	11.5%	1.0%	?	5.1%	?	-27.0%
SMILES	NPC1 prom act	KinaseGlo FLuc	Rab9 promoter act	ELG1 genotox	FLuc counter	SMN2 splice enh
S=c1[nH]nc(-c2ccco2)n1/N=C/C(Cl)=C/c1ccccc1	3.55µM*	.	1.58µM*	?	?	.
Cc1cccc(NC(=O)CN2CCN(C(=O)c3ccc(-c4nc5ccccc5s4)o3)CC2)c1C	11.0%	.	18.1%	-1.9%	23.9µM*	.
CC(Cc1ccccn1)NC(=O)c1ccc(OC2CCN(CCc3ccccc3)CC2)cc1 (configuration not stated)	22.2%	.	16.5%	?	?	.
Clc1ccc(-c2nc(Cc3ccccc3)no2)cc1	?	0.7%	?	20.6µM*	12µM*	0.2%
CC(CC(=O)Nc1ccc2c(c1)OCCO2)c1ccccc1 (configuration not stated)	?	-2.8%	?	?	?	11.2µM*
O=C(O)c1ccccc1NC(=O)c1ccccc1Nc1ccccc1	4.7%	.	-2.6%	-6.6%	16.9µM*	.
CCn1nc(NS(=O)(=O)c2ccc(NC(C)=O)cc2)c2cc3ccccc3nc21	1.3%	.	-4.2%	-0.4%	-21.9%	.
CCC(C(=O)c1ccccc1)P(=O)(NN)c1ccccc1 (configuration not stated)	3.5%	.	-2.4%	-5.4%	-0.2%	.
COc1ccccc1NC(=O)CCS(=O)(=O)c1ccc2nc(C)sc2c1	.	.	.	.	-1.3%	.
COc1ccccc1C(=O)Nc1ccc(N2CCN(S(C)(=O)=O)CC2)cc1	24.7%	-11.0%	?	9.2µM*	?	?
O=C(N/N=C/C(Cl)=C/c1ccccc1)c1ccccc1F	?	.	?	?	12µM*	.
CN(C)Cc1nnnn1-c1ccccc1	-4.1%	.	-5.0%	-0.1%	3.0%	.
Cc1ccc(NC(=O)NCc2ccc3[nH]c(C)cc3c2)cc1	13.8%	-2.0%	12.6%	3.6%	?	22.4µM*
CCCCCc1nnc(NC(=O)Cn2cnc3ccccc3c2=O)s1	-1.2%	3.2%	1.5%	-0.9%	15.3%	-21.2%
O=C(NNC(=S)Nc1ccccc1)Nc1ccccc1	14.6%	0.3%	21.8%	13.4%	?	5.62µM*
COc1ccc([N+](=O)[O-])cc1N(CC(O)CN1C(=O)NC(C)(C)C1=O)S(=O)(=O)c1ccccc1 (configuration not stated)	-7.9%	.	-4.4%	3.7%	0.0%	.
Cc1cc(C)n(-c2nc(-c3ccc(Cl)cc3)cs2)n1	?	-4.1%	3.55µM*	?	5.36µM*	13.1%
CCCSc1nsc(NC(=O)CC)n1	0.282µM*	?	0.112µM*	?	0.675µM*	.
O=C(/C=C/c1ccccc1)Nc1ccc2c(c1)OCCO2	0.501µM*	-13.5%	0.447µM*	?	0.213µM*	1.12µM*
COC(=O)c1ccc(NC(=O)CCn2cccn2)cc1	.	.	.	.	6.3%	.
CCCc1ccc2oc(C(=O)N3CCN(C4CCS(=O)(=O)C4)CC3)c(C)c2c1 (configuration not stated)	-1.2%	.	-2.9%	6.0%	3.6%	.
